# Laboratory results taken from PubChem BioAssay (NCI).
# About 83,000 compounds went through this panel and 20% of them were active in at least one assay; those are over-represented in the sample as a whole.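 48-hour exposure, single concentration, 96-well plates; percent growth endpoint where 0 means no net growth. Active: below 10.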 A number with no mark means an inactive call. Activity calls are given as the source filed them.
# Tested on: SW-620 colon
# Assay: NCI-60 one-dose screen, 48 h (100 = growth as untreated, 0 = no growth, -100 = all killed)
# Conditions: 10 µM unless noted
row,Structure (SMILES),growth
1,NC(=O)c1c(NC(=O)c2ccc(C(F)(F)F)cc2)sc2c1CCC(=O)C2,-17.5% (active)
2,COc1ccc(/C(=N\N=C(N)N)c2ccc(Cl)cc2)cc1OC,73.6%
3,O=C1[C@@H]2Cc3c([nH]c4ccccc34)[C@H](c3ccc(Cl)cc3)N2C(=O)CN1C1CCN(Cc2ccccc2)CC1,61.3%
4,CC1=Cc2ccccc2OC12C=Cc1ccccc1O2 (stereo unspecified),101%
5,C#CCOc1cccc(/C(N)=N/C(N)=N/c2nc3ccccc3s2)c1,105%

# Tested on: MCF7 breast
# Assay: as above
# Conditions: 10 µM unless noted
row,Structure (SMILES),growth
1,Cc1csc(/N=C(N)/N=C(\N)c2cccc(Br)c2)n1,73.3%
2,Clc1ccc2[nH]cc(-c3nn4cc(-c5ccncc5)nc4s3)c2c1,24.2%
3,NS(=O)(=O)c1ccc(Nc2nc(Nc3ccccc3)nc(N3N=C(c4ccc(Cl)cc4)CC3c3ccc(Cl)cc3)n2)cc1 (stereo unspecified),12.8%
4,NC1[C@H]2CN(c3cnc(C(=O)Nc4cc(F)cc5cccnc45)cn3)C[C@@H]12 (stereo partly specified),6.12% (active)
5,Cn1ncc2c(C(=O)c3ccc(F)cc3)nc(C(C)(C)C)nc21,93.6%
6,COc1ccc(C2c3[nH]c4ccc(Cl)cc4c3CCN2c2oc(CO)nc2C#N)cc1 (stereo unspecified),32%
7,Cc1ccc(Nc2nc(SC(C)C)nc(-c3ccccc3)c2C#N)cc1,92.3%
8,O=C1CSC(c2cn(-c3ccccc3)nc2-c2ccc(Cl)cc2)N1c1ccccc1 (stereo unspecified),83.5%
9,COc1ccc2[nH]cc(-c3nn4cc(-c5ccncc5)nc4s3)c2c1,11.2%
10,CC1=C(C)C(=O)C(Nc2ccc(C)cc2)=C(Br)C1=O,76%
11,Cc1ccc2c(n1)C(=O)C(Cl)=C(Nc1ccc(C(=O)OC(C)(C)C)cc1)C2=O,11.3% [9.25 µM]
12,CCOC(=O)c1c(NC(=O)c2cccc(C(F)(F)F)c2)sc2c1CCC(=O)C2,34.7%
13,C/C(=N\NC(=O)/C=C/CC(=O)O)c1nnn(-c2ccc([N+](=O)[O-])cc2)c1C,97.8%
14,N#Cc1nc(-c2ccccc2)oc1N1CCC(C2(C(F)(F)F)N=N2)CC1,89.1%
15,CNC(=O)c1cc(-n2ccc3cc(NC(=O)Nc4ccc(N5CCN(C)CC5)c(C(F)(F)F)c4)ccc32)ccn1,-23.9% (active)
16,NS(=O)(=O)c1nnc(/N=C/c2c(O)[nH]c3ccccc23)s1,87.6%
17,C#C[C@]1(O)CC[C@H]2[C@@H]3CC=C4c5sc(NCc6ccccc6)nc5CC[C@]4(C)[C@H]3CC[C@@]21C,21.7%
18,CCOC(=O)c1c(NC(=O)c2ccc(C(F)(F)F)cc2)sc2c(CN3CCN(C)CC3)c(O)ccc12,-79.5% (active)

row,Structure (SMILES),growth
1,CC(Nc1c(C#N)cnc2ccc(-c3cncc(-c4n[nH]c(=O)o4)c3)cc12)c1ccccc1 (stereo unspecified),8.39% (active)
2,Cc1ccc(-c2cc3nc(C(Cl)Cl)nc(-c4ccc(S(=O)(=O)N(C)C)cc4)n3n2)cc1,74.2%
3,O=C(N/N=C\c1ccc([N+](=O)[O-])cc1)c1ccc2nc(-c3ccc(Br)cc3)[nH]c2c1,-4.44% (active)
4,CN(C)S(=O)(=O)c1ccc(-c2nc(C(Cl)Cl)nc3cc(-c4ccccc4)nn23)cc1,72%
5,COc1ccc(/C=N/N=C(/c2ccccc2)c2ccc3nc(-c4ccc(Cl)cc4)[nH]c3c2)cc1,72%
6,CCN(CC)S(=O)(=O)c1ccc(-c2nc(C(Cl)Cl)nc3cc(C)nn23)cc1,23.5%
7,CN(C)CCNc1ccc2ncc(C#Cc3cncc(C(=O)Nc4ccc(CN5CCN(C)CC5)c(C(F)(F)F)c4)c3)n2n1,-51.9% (active)
8,COc1ccc(-c2nc(C#N)c(N3CCC(S(=O)(=O)N4CCOCC4)CC3)o2)cc1,90.7%
9,COc1ccc(OC)c(CCn2cncc2-c2c[nH]c3ccc(Cl)cc23)c1,21.6%
10,NC(=O)c1c(NC(=O)c2ccc(C(F)(F)F)cc2)sc2c1CCC(=O)C2,5.66% (active)
11,CN1CCN(c2ccc(Nc3nc(NCCNC(=O)c4ccccc4)c4sccc4n3)cc2)CC1,25.7%
12,Cc1ccc(S(=O)(=O)NCCCNc2nc(Nc3ccc(N4CCN(C)CC4)cc3)nc3ccsc23)cc1,19%
13,COc1ccc(/C(=N\N=C(N)N)c2ccc(Cl)cc2)cc1OC,54.5%
14,CCOC(=O)c1cccnc1Nc1ccc(NC(=O)Nc2ccc(Cl)c(C(F)(F)F)c2)cc1,17.8%
15,O=C1[C@@H]2Cc3c([nH]c4ccccc34)[C@H](c3ccc(Cl)cc3)N2C(=O)CN1C1CCN(Cc2ccccc2)CC1,16.2%
16,CC1=Cc2ccccc2OC12C=Cc1ccccc1O2 (stereo unspecified),82.6%
17,C#CCOc1cccc(/C(N)=N/C(N)=N/c2nc3ccccc3s2)c1,74.2%
18,CC(Nc1ncnc2ccc(-c3cnc(N)nc3)cc12)c1ccccc1 (stereo unspecified),18.5%
